40 sequences from publication PMC12820563, “FoxP3 forms a head-to-head dimer in vivo and stabilizes its multimerization on adjacent microsatellites” can be followed below.

Over roughly 16,000 sequences, “rpm ratio (pull-down/input)” has its median near 0.94; the highest 2% begin near 1.7. This is one part of a sample in which the highest values are shown more often than they occur.

The target of this experiment is T1, MBP-FoxP1dN (Mus musculus, UniProt P58462 326-579).
T1 sequence: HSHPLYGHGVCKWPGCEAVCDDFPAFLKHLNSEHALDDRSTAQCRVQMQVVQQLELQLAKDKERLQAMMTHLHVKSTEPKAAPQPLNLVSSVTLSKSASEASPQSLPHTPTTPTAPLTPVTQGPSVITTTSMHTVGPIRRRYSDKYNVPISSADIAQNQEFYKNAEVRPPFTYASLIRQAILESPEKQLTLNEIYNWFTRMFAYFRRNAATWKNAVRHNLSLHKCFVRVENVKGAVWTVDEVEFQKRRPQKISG
The experiment is described as follows: PD-seq (MBP pull-down with sequencing); 20 mM Tris-HCl pH 7.5, 100 mM NaCl, 1.5 mM MgCl2, 0.4 uM protein, 0.1 uM dsDNA library, 30 min, room temperature, amylose pull-down; high values mean tight binding. The following applies: protein: recombinant; tags: His6-MBP; chain copies: 2; dsDNA, one strand shown. The procedure, abridged: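 In Tris pH 7.5 buffer with NaCl and MgCl2, 0.4 µM His6-MBP-tagged mouse FoxP3 or FoxP1 fragment lacking the N-terminus, from E. coli, met 0.1 µM Klenow-filled double-stranded degenerate DNA library for 30 min at room temperature. Three washes on amylose resin followed capture of the complexes, then proteinase K release of DNA, PCR barcoding and Illumina sequencing. Binding is taken as pooled-replicate reads-per-million enrichment of pull-down relative to input.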
As to “GATGATTGTTCTCCCAGCTGATGAATTCCACAGTTCGAGTAAACAAATTTTCCTAATCTTTCTGTTCAAGCGCCATCTAC”, the binding signal is 0.831 RPM ratio (pull-down/input).
With “GATGATTGTTCTCCCAGCTGATGAATTTGGTTAGTCGAGTAAACAAATTTTCCTAATCTTTCTGTTCAAGCGCCATCTAC” the figure was 0.953 RPM ratio (pull-down/input); with “GATGATTGTTCTCCCAGCTGATGAATTGATGACGTCGAGTAAACAAATTTTCCTAATCTTTCTGTTCAAGCGCCATCTAC”, 1.06 RPM ratio (pull-down/input).
In the case of “GATGATTGTTCTCCCAGCTGATGAATTACCAAAATCGAGTAAACAAATTTTCCTAATCTTTCTGTTCAAGCGCCATCTAC”, the binding signal was 1.3 RPM ratio (pull-down/input).
With “GATGATTGTTCTCCCAGCTGATGAATTGAGGTAGTCGAGTAAACAAATTTTCCTAATCTTTCTGTTCAAGCGCCATCTAC” the figure was 0.86 RPM ratio (pull-down/input); with “GATGATTGTTCTCCCAGCTGATGAATTCTTGTTGTCGAGTAAACAAATTTTCCTAATCTTTCTGTTCAAGCGCCATCTAC”, 2.6 RPM ratio (pull-down/input).
With “GATGATTGTTCTCCCAGCTGATGAATTTTTACCATCGAGTAAACAAATTTTCCTAATCTTTCTGTTCAAGCGCCATCTAC” the figure was 1.01 RPM ratio (pull-down/input); with “GATGATTGTTCTCCCAGCTGATGAATTTGTTTTCTCGAGTAAACAAATTTTCCTAATCTTTCTGTTCAAGCGCCATCTAC”, 2.32 RPM ratio (pull-down/input).
With “GATGATTGTTCTCCCAGCTGATGAATTACCAATATCGAGTAAACAAATTTTCCTAATCTTTCTGTTCAAGCGCCATCTAC” the figure was 1.79 RPM ratio (pull-down/input); with “GATGATTGTTCTCCCAGCTGATGAATTGGTTATTTCGAGTAAACAAATTTTCCTAATCTTTCTGTTCAAGCGCCATCTAC”, 1.13 RPM ratio (pull-down/input); with “GATGATTGTTCTCCCAGCTGATGAATTCAGGTTCTCGAGTAAACAAATTTTCCTAATCTTTCTGTTCAAGCGCCATCTAC”, 0.857 RPM ratio (pull-down/input).
As for “GATGATTGTTCTCCCAGCTGATGAATTCACGACCTCGAGTAAACAAATTTTCCTAATCTTTCTGTTCAAGCGCCATCTAC”, the binding signal was 0.767 RPM ratio (pull-down/input).
The figure for “GATGATTGTTCTCCCAGCTGATGAATTTTTGTATTCGAGTAAACAAATTTTCCTAATCTTTCTGTTCAAGCGCCATCTAC” is 1.8 RPM ratio (pull-down/input).
Consider “GATGATTGTTCTCCCAGCTGATGAATTCGACATATCGAGTAAACAAATTTTCCTAATCTTTCTGTTCAAGCGCCATCTAC”, for which the binding signal is 0.996 RPM ratio (pull-down/input).
With “GATGATTGTTCTCCCAGCTGATGAATTCCGTAAATCGAGTAAACAAATTTTCCTAATCTTTCTGTTCAAGCGCCATCTAC” the figure was 1.2 RPM ratio (pull-down/input); with “GATGATTGTTCTCCCAGCTGATGAATTATATTAATCGAGTAAACAAATTTTCCTAATCTTTCTGTTCAAGCGCCATCTAC”, 1.1 RPM ratio (pull-down/input); with “GATGATTGTTCTCCCAGCTGATGAATTGATCTATTCGAGTAAACAAATTTTCCTAATCTTTCTGTTCAAGCGCCATCTAC”, 1.15 RPM ratio (pull-down/input).
Turning to “GATGATTGTTCTCCCAGCTGATGAATTAGTAGTGTCGAGTAAACAAATTTTCCTAATCTTTCTGTTCAAGCGCCATCTAC”, the binding signal is 1 RPM ratio (pull-down/input).
With “GATGATTGTTCTCCCAGCTGATGAATTCTGTGTTTCGAGTAAACAAATTTTCCTAATCTTTCTGTTCAAGCGCCATCTAC” the figure was 1.14 RPM ratio (pull-down/input); with “GATGATTGTTCTCCCAGCTGATGAATTAGTTGCATCGAGTAAACAAATTTTCCTAATCTTTCTGTTCAAGCGCCATCTAC”, 1.65 RPM ratio (pull-down/input); with “GATGATTGTTCTCCCAGCTGATGAATTTCTTTCGTCGAGTAAACAAATTTTCCTAATCTTTCTGTTCAAGCGCCATCTAC”, 0.887 RPM ratio (pull-down/input).
The figure for “GATGATTGTTCTCCCAGCTGATGAATTATTTTTATCGAGTAAACAAATTTTCCTAATCTTTCTGTTCAAGCGCCATCTAC” is 1.4 RPM ratio (pull-down/input).
With “GATGATTGTTCTCCCAGCTGATGAATTAGACGTATCGAGTAAACAAATTTTCCTAATCTTTCTGTTCAAGCGCCATCTAC” the figure was 1.02 RPM ratio (pull-down/input); with “GATGATTGTTCTCCCAGCTGATGAATTATTTTTTTCGAGTAAACAAATTTTCCTAATCTTTCTGTTCAAGCGCCATCTAC”, 1.5 RPM ratio (pull-down/input).
Take “GATGATTGTTCTCCCAGCTGATGAATTTGTTTGGTCGAGTAAACAAATTTTCCTAATCTTTCTGTTCAAGCGCCATCTAC”: the binding signal was 2.1 RPM ratio (pull-down/input).
With “GATGATTGTTCTCCCAGCTGATGAATTTTGTTTATCGAGTAAACAAATTTTCCTAATCTTTCTGTTCAAGCGCCATCTAC” the figure was 2.61 RPM ratio (pull-down/input).
With “GATGATTGTTCTCCCAGCTGATGAATTCAAGCCCTCGAGTAAACAAATTTTCCTAATCTTTCTGTTCAAGCGCCATCTAC” the figure was 0.749 RPM ratio (pull-down/input); with “GATGATTGTTCTCCCAGCTGATGAATTTATTACCTCGAGTAAACAAATTTTCCTAATCTTTCTGTTCAAGCGCCATCTAC”, 1.2 RPM ratio (pull-down/input); with “GATGATTGTTCTCCCAGCTGATGAATTTGCTTTTTCGAGTAAACAAATTTTCCTAATCTTTCTGTTCAAGCGCCATCTAC”, 1.21 RPM ratio (pull-down/input).
The figure for “GATGATTGTTCTCCCAGCTGATGAATTCATCGGATCGAGTAAACAAATTTTCCTAATCTTTCTGTTCAAGCGCCATCTAC” is 0.838 RPM ratio (pull-down/input); for “GATGATTGTTCTCCCAGCTGATGAATTCTATTACTCGAGTAAACAAATTTTCCTAATCTTTCTGTTCAAGCGCCATCTAC” it is 0.895 RPM ratio (pull-down/input).
Consider “GATGATTGTTCTCCCAGCTGATGAATTGTTTGTATCGAGTAAACAAATTTTCCTAATCTTTCTGTTCAAGCGCCATCTAC”, for which the binding signal was 2.64 RPM ratio (pull-down/input).
The figure for “GATGATTGTTCTCCCAGCTGATGAATTTCAGTCATCGAGTAAACAAATTTTCCTAATCTTTCTGTTCAAGCGCCATCTAC” is 1 RPM ratio (pull-down/input).
With “GATGATTGTTCTCCCAGCTGATGAATTATTTTGGTCGAGTAAACAAATTTTCCTAATCTTTCTGTTCAAGCGCCATCTAC” the figure was 1.35 RPM ratio (pull-down/input).
The figure for “GATGATTGTTCTCCCAGCTGATGAATTAATCTAATCGAGTAAACAAATTTTCCTAATCTTTCTGTTCAAGCGCCATCTAC” is 1.1 RPM ratio (pull-down/input); for “GATGATTGTTCTCCCAGCTGATGAATTTCTGTAATCGAGTAAACAAATTTTCCTAATCTTTCTGTTCAAGCGCCATCTAC” it is 1.49 RPM ratio (pull-down/input).
On to “GATGATTGTTCTCCCAGCTGATGAATTCTCGTCATCGAGTAAACAAATTTTCCTAATCTTTCTGTTCAAGCGCCATCTAC”, for which the binding signal was 0.998 RPM ratio (pull-down/input).
With “GATGATTGTTCTCCCAGCTGATGAATTGGGGCAATCGAGTAAACAAATTTTCCTAATCTTTCTGTTCAAGCGCCATCTAC” the figure was 1.01 RPM ratio (pull-down/input); with “GATGATTGTTCTCCCAGCTGATGAATTGTCACGGTCGAGTAAACAAATTTTCCTAATCTTTCTGTTCAAGCGCCATCTAC”, 0.924 RPM ratio (pull-down/input); with “GATGATTGTTCTCCCAGCTGATGAATTGCTTTGTTCGAGTAAACAAATTTTCCTAATCTTTCTGTTCAAGCGCCATCTAC”, 1.11 RPM ratio (pull-down/input).
